VCAM1 pot = enhances TNF alpha induced VCAM1 expression in HUVEC. HUVEC TNFa-stimulated VCAM-1 immunofluorescence, high-content imaging; scaled per plate to unstimulated/TNFa-only wells. activation, % at 2 µM. 0.19% of 93,000 active. AID 808;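 active = activation above the screen mean plus 3 SD, with well images confirming the hit on visual review, cut at about 28% in these data, passing the limit was not always enough; inconclusive = activation above that limit but images do not confirm it; inactive = activation not above that limit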;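 also: signal is the number of cytoplasmic VCAM-1 stained grains per positive cell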
VCAM1 pot conf = enhancers of VCAM1 induction in HUVEC – imaging, triplicate retest, confirmation; 230 tested, under 10 active; HUVEC TNFa-stimulated VCAM-1 immunofluorescence imaging; shares compounds with VCAM1 pot; activation, % at 2 µM; AID 1034;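 active = activation above 30% in triplicate retests at 2 µM, then confirmed by visual review of the well images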;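 also: scaled per plate between unstimulated and TNFa-stimulated DMSO control wells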
Starred values were filed as active, the others as inactive; ? = inconclusive. Shown is part of a subset that was picked to be rich in hits.

SMILES	VCAM1 pot	others
CCOc1ccc(-c2nc(-c3cccnc3)no2)cc1	3
Cn1c(Cn2nnc3ccccc32)nnc1SCC(=O)N1CCc2ccccc21	7
Cc1cc(C(F)(F)F)nc(NCc2cccnc2)n1	?	VCAM1 pot conf=-17
CCc1ccc(OCC(=O)NCc2ccco2)c(Br)c1	-7
O=S(=O)(C/C(=C/CO)S(=O)(=O)c1ccccc1)c1ccccc1	-86
O=C(CN1CCC(c2nc3ccccc3[nH]2)CC1)NCc1ccc2c(c1)OCO2	1
C=CCSc1nnc2c(n1)OC=Nc1ccccc1-2	14
CC(OC1=CC(=O)CCC1)C(=O)c1ccccc1 (stereo unspecified)	4
CC(NC(=O)CN1C(=O)NC(Cc2ccccc2)(Cc2ccccc2)C1=O)C12CC3CC(CC(C3)C1)C2 (stereo unspecified)	-1
CCOC(=O)Cc1csc(/C(=N/O)C(N)=O)n1	12
COC(=O)CSC1=C(C#N)C(c2ccc(F)cc2)CC(=O)N1 (stereo unspecified)	32*	VCAM1 pot conf=-17
O=C(NCC1CCCO1)c1c(O)c2c([nH]c1=O)CCCC2 (stereo unspecified)	8
Cc1ccccc1OC(=O)n1c(=S)oc2cc(Cl)ccc21	-7
COc1ccc2oc(=O)c(C(=O)N3CCN(c4ccccc4)CC3)cc2c1	83*	VCAM1 pot conf=-9
CCCSc1ncnc2c1oc1ccccc12	2
Clc1ccc(COc2ccccn2)cc1Cl	-8
CCOC(=O)c1ccc(NC(=O)CSc2nnc(C3CCCCC3)n2C)cc1	11
CN(C)S(=O)(=O)N(CCN1CCOCC1)Cc1ccccc1F	45*	VCAM1 pot conf=-8
CCOC(=O)Cc1csc(NC(=O)COc2ccccc2OCC)n1	4
CCCN1CCN(S(=O)(=O)c2ccc(OC)c(Br)c2)CC1	0
CCOC(=O)Cc1nnc(NC(=O)COc2ccc(OC)cc2)s1	-1
CCOC(=O)Cc1csc(NC(=O)CSc2nnnn2-c2ccc(C)cc2C)n1	-3
N#Cc1c2c(c(=S)n(-c3ccccc3)c1N)CCCC2	83*	VCAM1 pot conf=-8
COc1ccc([C@H]2[C@@H](C#N)[C@H](C#N)N3CCCN23)cc1	35
CCCCCn1nc(C)c2c(C)cc(=O)[nH]c21	17

Compound activity as filed in PubChem.
